Measured values as given in PubChem BioAssay (EPA / NIEHS).
Activity calls are given as the source filed them. How the source made its calls: active means hit-call score of the fitted dose curve at least 0.9, where 1 is the maximum; inactive means score below 0.9.

Read-out: Cytochrome P450 3A4 (Homo sapiens) (UniProt P08684)
Test: LTEA_HepaRG_CYP3A4: Life Technologies and Expression Analysis (LTEA) Assay for CYP3A4 using HepaRG (AID 2283487)
Conditions: mRNA level, 48 h; actives raise or lower the signal
Method: LTEA_HepaRG is a cell based, multiplexed-readout assay that uses HepaRG, a human liver cell line, with measurements taken at 48 hours after chemical dosing on a 96-well plate.LTEA_HepaRG_CYP3A4 is one of 102 assay component(s) measured in the LTEA HepaRG cell culture assay. It is a marker of NR mediated metabolism.Data from the assay component LTEA_HepaRG_CYP3A4 was analyzed into 1 endpoint. This assay endpoint, LTEA_HepaRG_CYP3A4, was analyzed with bidirectional fitting relative to DMSO as the negative control and baseline of activity. Using a type of inducible reporter, measures of mRNA induction for gain or loss-of-signal activity can be used to understand regulation of transcription factor activity. To generalize the intended target to other relatable targets, this assay endpoint is annotated to the cyp intended target family, where the subfamily is xenobiotic metabolism.
A total of 1060 chemcials from the ToxCast library were tested in eight-point concentration-response experiments. Cell culture and cytotoxicity assays were conducted at Thermo Fisher Scientific's Custom Services facility (Madison, WI). A single lot of human HepaRG cells (Thermo Fisher Scientific, Frederick, MD) was used for the cell culture experiments. 96-well format collagen type I coated plates of human HepaRG cells were prepared using established methods. Briefly, cryopreserved HepaRG cells were thawed, plated at a density of approximately 100,000 cells/well in HepaRG Thaw, Plate, and General Purpose media (HPRG770, Thermo Fisher Scientific), and incubated for 48 hours. 0.5% DMSO was selected as vehicle control to balance the requisite need of DMSO in HepaRG cultures to maintain differentiation (for example, baseline metabolism, proportions of hepatocytes vs. cholangiocytes), while enabling further hepatic receptor pathway activation (for example, PXR and CAR) in response to chemical exposure. 48 hours after plating, the culture medium was replaced with HepaRG Serum-Free Incudtion Media. Cells were exposed to each test chemical in duplicate and maintained in CO2 incubators for another 48 hours. Chemical plates were thawed to room temperature and 200x concentrations of treatment groups were prepared. 8-point conentration-reponse curves were made with the highest exposure at 100 uM, followed by half-log dilutions, all in 0.5% DMSO. Each test plate contained variouse controls, induction positive controls (1mM phenobarbital), cytotoxicity positive controls ([…] aflatoxin B1), vehicle controls (0.5% DMSO), and total lysis controls (0.5% DMSO). Cell morphology images were taken using an Essen IncuCyte FLR automated microscope, with six 96-well plates imaged in about 24 minutes. Images were captured and exported and JPEG files. Spent culture media was transfered to black-well plates for the LDH assay, and remaining media was sorted at -80 C for later use. Cells were treated with RLT buffer and frozen until shipped for gene expression analysis. Total RNA was isolated from the cell suspension in 75 uL of Buffer RLT (Qiagen, Germantown, MD 20874) by Quintiles/Expression Analysis (Durham, NC) using a custom isolation procedure. Total RNA from each plate well was transferred to a preamplification plate. Fluidigm's 96.96 Dynamic ArrayTM (Fluidigm, Amsterdam, the Netherlands) technology was used for gene expression analyses by quantitative reverse transcription polymerase chain reaction (qRT-PCR, performed by Quintiles/Expression Analysis, Durham, NC)89. Standard TaqManTM Assays (Applied Biosystems/ThermoFisher Scientific, Foster City, CA) were used to assess the expression of 93 genes selected based on their selectivity and sensitivity to important hepatic receptors known to be modulated by environmental chemicals; importance in human hepatocyte functionality; and hepatotoxicity. […]

Cytochrome P450 3A4 (Homo sapiens), sequence (P08684 whole entry, looked up): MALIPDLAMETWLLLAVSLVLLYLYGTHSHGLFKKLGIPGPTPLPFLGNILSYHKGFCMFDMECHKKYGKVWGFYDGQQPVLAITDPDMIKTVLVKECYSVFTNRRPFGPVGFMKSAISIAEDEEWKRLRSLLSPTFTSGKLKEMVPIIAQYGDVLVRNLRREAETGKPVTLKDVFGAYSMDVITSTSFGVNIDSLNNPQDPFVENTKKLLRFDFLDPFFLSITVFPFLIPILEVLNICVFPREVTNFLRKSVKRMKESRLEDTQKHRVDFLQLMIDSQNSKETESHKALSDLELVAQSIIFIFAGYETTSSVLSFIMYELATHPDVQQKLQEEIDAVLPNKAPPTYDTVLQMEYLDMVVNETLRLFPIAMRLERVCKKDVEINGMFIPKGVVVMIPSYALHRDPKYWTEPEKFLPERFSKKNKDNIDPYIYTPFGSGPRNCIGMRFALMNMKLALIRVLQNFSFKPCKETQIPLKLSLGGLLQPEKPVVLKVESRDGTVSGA

outcome, inactive:
COCC(C)OCC(C)OCC(C)O (stereo not given)
CCCCCc1ccc(N)cc1
O=C=NCCCCCCN=C=O
O=C1O[C@H]([C@@H](O)CO)C(O)=C1O
CCN(Cc1cccc(S(=O)(=O)O)c1)c1ccc(C(=C2C=CC(=[N+](CC)Cc3cccc(S(=O)(=O)O)c3)C=C2)c2ccccc2S(=O)(=O)[O-])cc1
CC(C)(c1cc(Br)c(O)c(Br)c1)c1cc(Br)c(O)c(Br)c1
CCCCCCCCCC(=O)O
C[C@]12CC[C@@H]3c4ccc(O)cc4CC[C@H]3[C@@H]1CC[C@H]2O
O=C(OCCCCCCOC(=O)c1ccccc1)c1ccccc1
CCCCCCCCN(C)CCCCCCCC
O=CCCCC=O
O=C(O)c1ccccc1C(=O)OCc1ccccc1
O=c1c(-c2ccc(O)cc2)coc2cc(O)cc(O)c12
Cc1occc1C(=O)Nc1ccc(C(=O)N2CCC(F)(F)/C(=C\C(=O)N3CCC(N4CCCCC4)CC3)c3ccccc32)cc1
CC(O)CC(C)(C)O (stereo not given)
Oc1ccccc1
O=c1[nH]sc2ccccc12
Cc1cn([C@H]2C[C@H](N=[N+]=[N-])[C@@H](CO)O2)c(=O)[nH]c1=O
Cc1ncc(CO)c(CO)c1O
CCCCCCCCCCCCO
CC1=CC(=O)/C(=C(/C)O)C(=O)O1
CN1C(=O)CC[C@H]1c1cccnc1
CCCC(=O)OCCC(C)C
O=C1c2ccccc2C(=O)N1CCc1noc(-c2ccc(CN3CCCCCC3)s2)n1

AC50, active:
CN(C[C@@H](CC[N+]12CCC(C3CCCCC3)(CC1)CC2)c1ccc(Cl)c(Cl)c1)C(=O)c1cc(C(F)(F)F)cc(C(F)(F)F)c1 30.9 µM
COc1ccc2cc(S(=O)(=O)N[C@H](CC(=O)N[C@H](Cc3ccc(CN4[C@H](C)CCC[C@@H]4C)cc3)C(=O)N(C)C(C)C)c3ccc4c(c3)OCO4)ccc2c1 24 µM
CN(C)C(=O)C1(N2CCCCC2)CCN(CC[C@@]2(c3ccc(Cl)c(Cl)c3)CN(C(=O)c3ccccc3)CCO2)CC1 25.7 µM
Clc1cc(Cl)c2c(c1)N=C1CCCCCN1C2 11.1 µM
O=C1CCC(C2CCCCC2)CC1 32.5 µM
CCCOC(=O)c1cc(O)c(O)c(O)c1 1.14 µM
CC[C@H](NC(=O)c1cc(F)ccc1NS(=O)(=O)c1cccc2cccnc12)c1ccccc1 0.957 µM
CN1C(=O)N(c2ccccc2Br)Cc2cnc(Nc3ccc4c(c3)OCC(CO)O4)nc21 (stereo not given) 89.6 µM
O=C(O)Cc1cc(I)c(Oc2ccc(O)c(I)c2)c(I)c1 41.6 µM
CC(C)(C)c1cc(/C=C2\SC(N)=NC2=O)cc(C(C)(C)C)c1O 90.9 µM
CCCCCCCCCCCC[N+](C)(C)C 58.6 µM
CCN(Cc1cccnc1)C(=O)c1cccc(Cl)c1[C@]1(C)C(=O)N(Cc2ccc(OC)cc2OC)c2ccc(Cl)cc21 25.9 µM
CC[C@@H]1C[C@H](N(Cc2cc(C(F)(F)F)cc(C(F)(F)F)c2)C(C)=O)c2cc(C(F)(F)F)ccc2N1C(=O)OC(C)C 0.29 µM
NCc1cccc(C2CCN(C(=O)c3ccc(C#Cc4ccccc4F)o3)CC2)c1 75.2 µM
NC(=O)c1nc(-c2cccc(-c3cc(F)ccc3OCC(F)(F)C(F)(F)F)c2)n[nH]1 81.1 µM
Cc1cc2c(cc1C(F)(F)F)N(C(=O)Nc1ccc(Oc3cccnc3C)nc1)CC2 1.89 µM
